For experiment [1], the target named is Thyroid hormone receptor beta (Homo sapiens) (UniProt P10828). Kind of experiment: qHTS assay for small molecule antagonists of thyroid hormone receptor beta signaling (AID 588547; active = well fitted inhibition curve with a large enough effect in the signal ratio, with a control signal flat, not every such curve was filed as active; the % refers to the signal ratio;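 note: cells stimulated with 0.4 nM T3 agonist during compound exposure; % is set by controls: 0 for no effect and ±100 for the full control effect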). The conditions noted are these: TR-UAS-bla HEK293, beta-lactamase ratio, antagonist mode, 18 h. An outline of the steps:
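Inhibition of T3-driven (0.4nM final) beta-lactamase reporter activity was measured over 0.59 nM to 92 uM compound after 18 h at 37 C. The cells were GripTite HEK293 TR-UAS-bla in charcoal/dextran-stripped serum, with CCF4 ratio read-out and IC50 from Hill fits.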
On the technique in general: Quantitative high-throughput screening tests each substance at several concentrations.

The target of experiment [2] is Voltage-gated inwardly rectifying potassium channel KCNH2 (Homo sapiens) (UniProt Q12809). Put plainly: qHTS Assay for Small Molecule Inhibitors of the Human hERG Channel Activity (AID 588834).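 Note: lower thallium flux fluorescence means stronger hERG block; nearly all actives have a fitted effect of over 50% in size.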 Note: potency is the fitted concentration of half-maximal effect. Particulars: U2OS BacMam hERG, FluxOR thallium flux fluorescence; series mostly up to 46.1 µM. The essentials: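 Kinetic FDSS fluorescence; U2OS + hERG BacMam (~100 virus particles/cell); FluxOR Tl+ flux; ~10 min cpd; AC50 (Hill).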

Experiment [3] can be described thus: S16 Schwann cell viability assay (CellTiter-Glo assay) (AID 624031).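 Note: native untransfected S16 rat Schwann cells; plate controls were DMSO-treated cells for no effect and cell-free wells for full effect; nearly all actives have a fitted effect of over 70% in size.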 The conditions noted are these: S16 rat Schwann cells viability, 24 h; series mostly up to 57.5 µM. An outline of the steps: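 Following overnight culture in 10% FBS DMEM, parental S16 rat Schwann cells are dosed for 24 h at 37 °C. Viability is read as CellTiter-Glo luminescence and expressed as % activity relative to DMSO (0%) and no-cell wells.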
On the technique in general: ATP-based viability assays read luminescence as a measure of living cells.

A short description of experiment [4]: S16 Schwann cell PMP22 intronic element firefly luciferase assay (AID 624032).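 Note: plate controls were DMSO for no effect and PTC124 positive control mean for full effect; nearly all actives have a fitted effect of over 30% in size.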 Particulars: S16 rat Schwann cells, PMP22 element FLuc, 24 h; series mostly up to 57.5 µM. An outline of the steps: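 Luciferase reporter of PMP22 intronic-element expression in stably transfected S16 rat Schwann cells, read by ONE-Glo luminescence after 24 h compound exposure at 37 C. Activity scaled between DMSO (0%) and positive-control PTC124; concentration-effect curves quality-classified.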

Experiment [5] in a line: S16 Schwann cell PMP22 intronic element beta-lactamase assay (AID 624044; calls by dose curve; note: nearly all actives have a fitted effect of over 15% in size; note: potency is the fitted concentration of half-maximal effect). Particulars: S16 rat Schwann cells, PMP22 element beta-lactamase FRET, 24 h; series mostly up to 38.3 µM. An outline of the steps: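 Rat S16 Schwann cells with beta-Lac driven by a PMP22 intronic element, compound-treated 24 h at 37 °C. LiveBLAzer FRET B/G read: 460 nm normalized to potassium clavulanate vs DMSO; 535 nm FRET as viability; concentration-effect curves classified.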

In experiment [6] the target is Glutaminase kidney isoform, mitochondrial (Homo sapiens) (UniProt O94925). Kind of experiment: qHTS for Inhibitors of Glutaminase (GLS): LOPAC Validation (AID 624146). Note: nearly all actives have a fitted effect of over 60% in size. Note: potency is the fitted concentration of half-maximal effect. Particulars: glutaminase enzyme activity inhibition; series mostly up to 46.1 µM. An outline of the steps: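 Assay buffer: 45 mM KH2PO4 pH 8.2, 0.02% Tween-20. hKGA acts on L-glutamine (1 mM solution added); product glutamate is reported by an oxidase/peroxidase Amplex Red coupling, with fluorescence taken at baseline and 30 min.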

Experiment [7] is described as follows: qHTS of Trypanosoma Brucei Inhibitors: LOPAC Validation (AID 624147). Note: 0% is about no effect. Particulars: purified enzyme assay, luminescence, 45 min; series mostly up to 57.5 µM. The essentials: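 Glycolytic pyruvate kinase of T. brucei was incubated with substrate, test compound and 130 uM ADP for 45 minutes at room temperature. Luminescent Kinase-Glo Plus signal was measured after 10 minutes.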

Experiment [8] has as its target Glucagon-like peptide 1 receptor (Homo sapiens) (UniProt P43220). Put plainly: qHTS of GLP-1 Receptor Agonists: LOPAC Validation (AID 624148).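 For activation: 0% is about no effect; higher luminescence signal means agonism.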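 Note: luminescence from a luciferase reporter switched on by cAMP.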 Note: potency is the fitted concentration of half-maximal effect. Particulars: GLP-1R agonist cell assay; series mostly up to 46.1 µM. The essentials:
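Agonism scored as increased luciferase luminescence driven by cAMP in HEK293 clones carrying GLP-1R. Cells settled 12 hours, received compound for 4-6 hr at 37 deg C, 5% CO2, and were read after 12 min detection reagent at RT.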

A short description of experiment [9]: HTS Assay for Allosteric Antagonists of the Human D2 Dopamine Receptor: Hit Validation in HTRF (AID 624455). Note: potency is the fitted concentration of half-maximal effect.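 Note: stable D1 dopamine receptor cell line scored for blocking the D1 response.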 The conditions noted are these: Cells stably expressing D1 dopamine receptor, inhibition mode; series mostly up to 46.1 µM. The essentials:
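First, antagonism was screened by calcium flux in a force-coupled, inducible Hek293 Trex D2 line challenged with EC80 dopamine. Hits then went into an HTRF assay in cells stably expressing D1, testing inhibition of the D1 response.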
A general note: In TR-FRET formats the signal depends on donor and acceptor labels being close together.

Experiment [10] is described as follows: qHTS assay for small molecule agonists of the antioxidant response element (ARE) signaling pathway (AID 651741; active = well fitted activation curve with a large enough effect in the signal ratio; the % refers to the signal ratio; note: potency is the fitted concentration of half-maximal effect). The conditions noted are these: HepG2 ARE-bla reporter, beta-lactamase FRET ratio, 16 h; series mostly up to 96 µM. An outline of the steps: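 Quantitative HTS in HepG2 cells stably expressing an ARE-beta-lactamase reporter; 16 h compound exposure at 37 C, followed by 2 h room-temperature incubation with LiveBLAzer B/G FRET substrate and fluorescence measurement.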

Experiment [11] can be described thus: qHTS of Nrf2 Activators: LOPAC Validation (AID 624149). Note: 0% is about no effect. The conditions noted are these: Nrf2/ARE reporter cell assay; series mostly up to 46.1 µM. An outline of the steps: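 Luminescence read-out of ARE-luciferase activation: AREc32_Fluc cells treated with compounds for 24 hr at 37 deg C, then lysed with Steady-Glo for 30 min at room temperature before reading.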

Experiment [12] can be described thus: Cytotoxicity counterscreen for NFkB agonists and antagonists (AID 624476).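 Note: cells exposed to compound for 48 hours; % is set by controls: 0 for no effect and ±100 for the full control effect.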 Particulars: NFkB reporter cell line viability counterscreen; series mostly up to 46.1 µM.
Experiment [13] is described as follows: qHTS Assay for Identification of Small Molecule Agonists for NFkB Signaling Pathway. (AID 624478).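 Note: compounds tested together with TNF alpha at its EC50 of 10 pM; 0% is about no effect.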 Particulars: NFkB pathway reporter cell assay, agonist mode, cells co-stimulated with 10 pM TNF alpha; series mostly up to 46.1 µM. An outline of the steps:
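ME-180 cervical carcinoma, stable NFkB-RE beta-lactamase reporter; 1000 cells/well, overnight attachment; cpd + TNF alpha 10 pM final, 5 h 37 C; LiveBLAzer 2 h RT; FRET 460/530 nm, ex 405 nm.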

Experiment [14] has as its target Luciferin 4-monooxygenase (Photinus pyralis) (UniProt P08659). Kind of experiment: Biochemical firefly luciferase enzyme assay for NPC (AID 624030). Note: nearly all actives have a fitted effect of over 70% in size. Note: potency is the fitted concentration of half-maximal effect. Particulars: purified P. pyralis luciferase, luminescence, 5 min; series mostly up to 58.6 µM. The essentials:
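Direct inhibition of firefly luciferase enzyme (10 nM final, 50 mM Tris Acetate) assessed by luminescence within 5 minutes. Percent activity scaled between DMSO and PTC124 positive control, with concentration-effect curves classified by fit quality and response.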

Structures are written as SMILES. Where “and” joins values, the source holds several entries; their conditions need not be identical. Equal entries are not always repeated. Results filed as inconclusive are left out. Some structures have more than one record in an assay (separate samples or runs), and their calls can disagree. Calls of active or inactive are those of the source. Unless noted, calls come from the whole dose curve; as a rule, active = well fitted curve in the direction sought with a large enough effect; inconclusive = small, poorly fitted or top-dose-only effect, or another doubt; inactive = no such curve, though single readings can be large; an effect the other way counts as inactive or inconclusive.

Luciferin 4-monooxygenase (Photinus pyralis), sequence (P08659 whole entry, looked up): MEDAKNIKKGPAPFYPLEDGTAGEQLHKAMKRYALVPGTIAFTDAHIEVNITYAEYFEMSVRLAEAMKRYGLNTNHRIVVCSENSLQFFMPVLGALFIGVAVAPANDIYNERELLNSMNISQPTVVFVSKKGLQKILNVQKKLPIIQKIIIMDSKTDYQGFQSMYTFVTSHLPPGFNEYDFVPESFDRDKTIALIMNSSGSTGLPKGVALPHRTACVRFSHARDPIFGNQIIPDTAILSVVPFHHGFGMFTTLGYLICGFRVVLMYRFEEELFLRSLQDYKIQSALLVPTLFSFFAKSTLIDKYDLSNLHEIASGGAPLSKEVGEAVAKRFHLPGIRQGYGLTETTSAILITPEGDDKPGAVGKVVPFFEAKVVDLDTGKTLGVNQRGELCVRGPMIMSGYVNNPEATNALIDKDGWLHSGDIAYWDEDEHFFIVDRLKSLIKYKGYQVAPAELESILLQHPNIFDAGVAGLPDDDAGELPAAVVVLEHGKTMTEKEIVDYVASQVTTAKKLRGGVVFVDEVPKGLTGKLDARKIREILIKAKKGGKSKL
Glutaminase kidney isoform, mitochondrial (Homo sapiens), sequence (O94925 whole entry, looked up, canonical isoform): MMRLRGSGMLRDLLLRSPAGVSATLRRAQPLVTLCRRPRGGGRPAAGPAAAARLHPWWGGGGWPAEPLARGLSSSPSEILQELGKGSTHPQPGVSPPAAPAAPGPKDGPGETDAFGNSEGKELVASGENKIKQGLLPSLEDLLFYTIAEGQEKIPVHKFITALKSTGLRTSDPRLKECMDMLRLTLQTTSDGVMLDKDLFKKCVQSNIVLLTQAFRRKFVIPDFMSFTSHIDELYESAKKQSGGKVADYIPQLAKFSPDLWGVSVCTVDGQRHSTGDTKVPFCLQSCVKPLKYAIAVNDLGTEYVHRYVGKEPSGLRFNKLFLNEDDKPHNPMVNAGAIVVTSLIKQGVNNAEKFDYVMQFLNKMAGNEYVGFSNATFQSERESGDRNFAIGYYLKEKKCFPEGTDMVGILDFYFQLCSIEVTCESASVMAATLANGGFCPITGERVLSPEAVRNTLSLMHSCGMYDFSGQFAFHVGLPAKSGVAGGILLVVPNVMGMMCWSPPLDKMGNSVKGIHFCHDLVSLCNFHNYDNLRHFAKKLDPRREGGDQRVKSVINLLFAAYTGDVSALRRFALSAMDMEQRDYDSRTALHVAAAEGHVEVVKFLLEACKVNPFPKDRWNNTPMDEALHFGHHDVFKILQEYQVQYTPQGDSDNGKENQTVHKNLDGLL
Glucagon-like peptide 1 receptor (Homo sapiens), sequence (P43220 whole entry, looked up): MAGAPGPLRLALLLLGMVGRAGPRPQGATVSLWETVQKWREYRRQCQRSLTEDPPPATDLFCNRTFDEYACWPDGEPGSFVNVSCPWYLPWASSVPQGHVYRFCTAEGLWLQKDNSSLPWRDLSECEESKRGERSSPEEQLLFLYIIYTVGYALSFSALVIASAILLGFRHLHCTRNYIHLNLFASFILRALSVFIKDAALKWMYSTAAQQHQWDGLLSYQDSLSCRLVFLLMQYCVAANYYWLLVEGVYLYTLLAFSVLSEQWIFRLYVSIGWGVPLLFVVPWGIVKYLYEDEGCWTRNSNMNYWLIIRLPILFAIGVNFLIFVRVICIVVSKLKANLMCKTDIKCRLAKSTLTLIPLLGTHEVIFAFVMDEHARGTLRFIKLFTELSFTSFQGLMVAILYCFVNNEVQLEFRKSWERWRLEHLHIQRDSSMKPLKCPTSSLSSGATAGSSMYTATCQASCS
Voltage-gated inwardly rectifying potassium channel KCNH2 (Homo sapiens), sequence (Q12809 whole entry, looked up): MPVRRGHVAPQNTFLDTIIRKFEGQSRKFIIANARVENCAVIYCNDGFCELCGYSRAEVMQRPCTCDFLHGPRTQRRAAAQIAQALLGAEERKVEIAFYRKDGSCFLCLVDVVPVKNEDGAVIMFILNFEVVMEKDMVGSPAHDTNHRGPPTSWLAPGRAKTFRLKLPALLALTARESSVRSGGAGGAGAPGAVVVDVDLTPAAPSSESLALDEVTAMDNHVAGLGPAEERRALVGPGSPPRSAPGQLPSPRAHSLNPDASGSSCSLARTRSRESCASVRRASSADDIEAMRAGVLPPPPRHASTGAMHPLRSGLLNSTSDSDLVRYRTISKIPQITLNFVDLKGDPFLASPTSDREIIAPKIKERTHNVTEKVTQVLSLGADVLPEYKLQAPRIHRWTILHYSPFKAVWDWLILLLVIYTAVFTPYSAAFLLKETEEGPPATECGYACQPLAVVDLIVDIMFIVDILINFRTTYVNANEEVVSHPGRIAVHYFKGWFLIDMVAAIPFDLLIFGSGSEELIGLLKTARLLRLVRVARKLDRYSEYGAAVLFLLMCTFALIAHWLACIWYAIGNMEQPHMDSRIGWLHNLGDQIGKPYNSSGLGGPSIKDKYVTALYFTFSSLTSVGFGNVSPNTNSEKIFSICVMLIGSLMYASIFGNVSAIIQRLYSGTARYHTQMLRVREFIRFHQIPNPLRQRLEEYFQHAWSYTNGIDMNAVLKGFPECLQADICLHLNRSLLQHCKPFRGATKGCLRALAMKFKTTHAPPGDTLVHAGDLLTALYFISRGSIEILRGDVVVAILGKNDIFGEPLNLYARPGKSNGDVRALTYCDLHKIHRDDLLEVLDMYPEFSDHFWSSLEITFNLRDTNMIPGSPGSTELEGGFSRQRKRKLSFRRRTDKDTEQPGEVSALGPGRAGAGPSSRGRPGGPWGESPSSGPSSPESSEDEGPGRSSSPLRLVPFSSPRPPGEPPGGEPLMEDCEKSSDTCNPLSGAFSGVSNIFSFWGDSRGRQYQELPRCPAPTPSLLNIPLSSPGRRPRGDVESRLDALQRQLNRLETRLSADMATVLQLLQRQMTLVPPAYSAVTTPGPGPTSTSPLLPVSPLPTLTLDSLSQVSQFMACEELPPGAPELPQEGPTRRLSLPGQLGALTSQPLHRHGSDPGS
Thyroid hormone receptor beta (Homo sapiens), sequence (P10828 whole entry, looked up): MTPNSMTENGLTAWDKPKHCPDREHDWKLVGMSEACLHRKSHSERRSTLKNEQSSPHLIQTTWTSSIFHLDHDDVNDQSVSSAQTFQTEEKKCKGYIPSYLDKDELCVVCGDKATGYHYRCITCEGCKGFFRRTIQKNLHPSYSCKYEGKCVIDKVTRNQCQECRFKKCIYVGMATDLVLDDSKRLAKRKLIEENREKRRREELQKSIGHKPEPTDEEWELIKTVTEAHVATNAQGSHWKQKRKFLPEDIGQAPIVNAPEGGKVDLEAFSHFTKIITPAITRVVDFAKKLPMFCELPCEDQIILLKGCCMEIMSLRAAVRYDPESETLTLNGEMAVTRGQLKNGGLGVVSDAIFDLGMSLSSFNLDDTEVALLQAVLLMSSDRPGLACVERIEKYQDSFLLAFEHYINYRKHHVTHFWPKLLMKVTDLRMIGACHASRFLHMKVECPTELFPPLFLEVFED

For the molecule `O=c1c(-c2ccc(O)cc2)coc2cc(O)cc(O)c12`, the activity change % (negative = inhibition) in experiment [1] is -35.3% (inactive). For the same molecule, the Potency result in experiment [2], in experiment [3], in [4], in experiment [6], in experiment [7] and in experiment [8] was “inactive” each time. The Potency result in [9] was “inactive”. The Potency was 25.1 µM (active) in [5]; 9.69 µM (active) and 13.3 µM (active) in experiment [10].
Regarding `COc1cc2nc(N(C)CCCNC(=O)C3CCCO3)nc(N)c2cc1OC` (stereo not drawn), the Potency entry in experiment [2], in [6], in experiment [7], in experiment [8] and in [9] was “inactive” throughout. Besides, the result in experiment [11] was inactive.
Take `O=c1c(O)c(-c2ccc(O)c(O)c2)oc2cc(O)cc(O)c12`: the Potency entry in experiment [2], in experiment [3], in [4], in experiment [5], in [7] and in [8] was “inactive” each time. The Potency entry in [9] and in [12] was “inactive” in each case. Further, in experiment [13], the molecule was classed as inactive.
Consider `COc1ccc(C2CNC(=O)C2)cc1OC1CCCC1` (stereo not drawn), for which the Potency result in experiment [2], in [6], in [7] and in experiment [9] was “inactive” each time. Besides, the Potency in [8] is 0.0461 µM (active). Moreover, the result in [11] was inactive.
Take `Clc1ccccc1C(c1ccccc1)(c1ccccc1)n1ccnc1`: the Potency in experiment [2] is 10 µM (active) and 11.2 µM (active). The Potency entry in experiment [14], in [3], in experiment [5], in experiment [6], in experiment [7] and in [8] was “inactive” in each case. Also, the Potency result in [9] is “inactive”. For the same molecule, the call in experiment [11] was inactive.
`Cc1cc(C(C)(C)C)c(O)c(C)c1CC1=NCCN1`: the Potency in experiment [2] was 11.2 µM (active). Also, the Potency result in [14], in [3], in [4], in [7], in experiment [8] and in experiment [9] was “inactive” in each case.
Take `CC(CCc1ccc(O)cc1)NCCc1ccc(O)c(O)c1` (stereo not drawn): the Potency entry in experiment [2] was “inactive and 3.55 µM (active)”; in experiment [9], 3.26 µM (active). Moreover, the Potency result in [3], in [4], in [5] and in experiment [7] was “inactive” throughout.
For `CCOC(=O)c1ncn2c1CN(C)C(=O)c1cc(F)ccc1-2`, the Potency result in experiment [2], in experiment [14], in experiment [3], in [4], in [6] and in experiment [7] was “inactive” throughout. Besides, the Potency result in experiment [8] and in experiment [9] was “inactive” each time.
Consider `CS(=O)(=O)Nc1ccc([N+](=O)[O-])cc1Oc1ccccc1`, for which the Potency entry in [2], in experiment [14], in experiment [3], in experiment [4], in [8] and in experiment [9] was “inactive” throughout.
As for `CCOC(=O)Nc1ccc(NCc2ccc(F)cc2)nc1N`, the figures for the Potency in experiment [2] and in [6] were 14.1 µM (active) and 12.6 µM (active), respectively. Also, the Potency result in [3], in experiment [5], in experiment [7], in experiment [8] and in experiment [9] was “inactive” in each case. The call in experiment [11] was inactive.
`Clc1ccc2nsnc2c1NC1=NCCN1`: the Potency entry in [2], in [3], in experiment [4], in [6], in experiment [7] and in experiment [8] was “inactive” each time. The Potency entry in [9] was “inactive”.
Consider `Cc1ccc(C(=O)Nc2ccc(S(=O)(=O)O)c3cc(S(=O)(=O)O)cc(S(=O)(=O)O)c23)cc1NC(=O)c1cccc(NC(=O)Nc2cccc(C(=O)Nc3cc(C(=O)Nc4ccc(S(=O)(=O)O)c5cc(S(=O)(=O)O)cc(S(=O)(=O)O)c45)ccc3C)c2)c1`, for which the Potency result in experiment [2], in experiment [3], in [4], in [8] and in experiment [9] was “inactive” in each case. Further, in [14], the Potency is 11.4 µM (active).

(Values after PubChem BioAssay (NCATS).)
